This note sets out measurements from PubChem BioAssay (EPA / NIEHS).

Results filed as inconclusive are left out. The source made the active and inactive calls. The calls were made as follows, unless noted: active = hit-call score of the fitted dose curve at least 0.9, where 1 is the maximum; inactive = score below 0.9.

The target in assay [1] is Paired box protein Pax-6 (Homo sapiens) (UniProt P26367). The assay is described as follows: ATG_Pax6_CIS: Attagene CIS-FACTORIAL HepG2 Assay for human Paired Box 6 (PAX6) (AID 2282956). Conditions: HepG2 CIS-FACTORIAL PAX6 reporter transcription, RNA readout; actives raise or lower the signal. An outline of the steps:
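Readout: reporter transcript fluorescence after RT-PCR and capillary electrophoresis. Cells: HepG2, transiently transfected with cis-regulated MRTUs. Exposure 24 h. Gain or loss of signal fitted bidirectionally relative to DMSO.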

Assay [2] is described as follows: ATG_PXRE_CIS: Attagene CIS-FACTORIAL HepG2 Assay for human Pregnane X Receptor Element (PXRE) (AID 2282957). Conditions: HepG2 Attagene CIS-FACTORIAL PXRE reporter, mRNA; actives raise or lower the signal. An outline of the steps:
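Using HepG2 transfected with multiple reporter transcription units, endogenous factor-driven transcription was scored as reporter mRNA after 24 h exposure.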

The nature of assay [3]: ATG_PPRE_CIS: Attagene CIS-FACTORIAL HepG2 Assay for human Peroxisome Proliferator-activated Response Element (PPRE) (AID 2282958). As to conditions: HepG2 PPRE cis-element reporter, Attagene transcription factor profiling; actives raise or lower the signal. The method in brief:
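Multiplexed reporter transcription units under cis-regulatory promoters were transfected into HepG2 cells to capture endogenous factor activity. A 24 h incubation preceded RNA isolation and fluorescent RT-PCR fragment analysis.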

Assay [4] in a line: ATG_RORE_CIS: Attagene CIS-FACTORIAL HepG2 Assay for human RAR-related Orphan Receptor Element (RORE) (AID 2282959). As to conditions: HepG2 Attagene cis-factorial RORE reporter, mRNA; actives raise or lower the signal. The method in brief: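 Fluorescence intensity of reporter-specific cDNA fragments, separated by capillary electrophoresis, gives the signal. Source: HepG2 liver cells transiently transfected with cis-element reporters and exposed 24 h; DMSO-normalized bidirectional fit.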

Assay [5] can be described thus: ATG_Sox_CIS: Attagene CIS-FACTORIAL HepG2 Assay for human SRY-box transcription factor (SOX) (AID 2282960). As to conditions: HepG2 Attagene cis-factorial SOX reporter, mRNA; actives raise or lower the signal. An outline of the steps:
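After 24 h of chemical treatment, transfected HepG2 reporter cells are lysed for total RNA. Transcript levels come from RT-PCR with labelled primer extension and capillary electrophoresis, analysed bidirectionally versus DMSO.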

The target of assay [6] is Transcription factor Sp1 (Homo sapiens) (UniProt P08047). The assay is described as follows: ATG_Sp1_CIS: Attagene CIS-FACTORIAL HepG2 Assay for human Specificity Protein 1 (Sp1) (AID 2282961). As to conditions: HepG2 Sp1 cis-reporter transcription, actives raise or lower the signal. The method in brief:
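Sp1-driven reporter mRNA, read as capillary electrophoresis fluorescence after RT-PCR, in transiently transfected HepG2 cells dosed for 24 h; signal change in either direction relative to DMSO.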

The target in assay [7] is Signal transducer and activator of transcription 3 (Homo sapiens) (UniProt P40763). The assay is described as follows: ATG_STAT3_CIS: Attagene CIS-FACTORIAL HepG2 Assay for human Signal Transducer and Activator of Transcription 3 (STAT3) (AID 2282963). As to conditions: HepG2, Attagene cis-factorial STAT3 reporter transcription; actives raise or lower the signal. An outline of the steps: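 Readout: fluorescent reporter mRNA fragments resolved by capillary electrophoresis. Setup: HepG2 transfected with MRTUs reporting endogenous transcription-factor activity, dosed 24 h. Gain or loss of signal fitted bidirectionally against DMSO control.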

A short description of assay [8]: ATG_TA_CIS: Attagene CIS-FACTORIAL HepG2 Assay for human TA Basal Promoter (AID 2282964). Conditions: HepG2 Attagene CIS-factorial TA basal promoter reporter; actives raise or lower the signal. The method in brief:
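Steps: transfect HepG2 with MRTUs; dose 24 h; isolate RNA, DNase-treat, reverse-transcribe; PCR and FAM-label reporter cDNA; digest with HpaI 2h at 37 C; run capillary electrophoresis. Activity fitted both directions against DMSO.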

The nature of assay [9]: ATG_TCF_b_cat_CIS: Attagene CIS-FACTORIAL HepG2 Assay for human T-Cell-Factor with beta-catenin (TCF/b-cat) (AID 2282965). Conditions: HepG2 TCF/beta-catenin cis-reporter transcription, actives raise or lower the signal. The method in brief:
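Cells of the HepG2 line carry transiently transfected reporter units whose promoters respond to endogenous factors. Twenty-four hours post-dosing, reporter mRNA induction is measured by fluorescent RT-PCR and capillary electrophoresis, with DMSO as baseline.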

Assay [10] can be described thus: ATG_TAL_CIS: Attagene CIS-FACTORIAL HepG2 Assay for human TAL Basal Promoter (AID 2282966).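 Also: background control endpoint measuring basal TAL promoter reporter mRNA not a specific factor.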 As to conditions: HepG2 Attagene cis-factorial TAL promoter reporter; actives raise or lower the signal. The method in brief:
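After 24 hours of chemical exposure, transfected HepG2 cells yielded RNA that was converted to 6-FAM-labelled, HpaI-digested reporter fragments for capillary electrophoresis. Values derive from bidirectional fitting against DMSO controls.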

Assay [11] is described as follows: ATG_TGFb_CIS: Attagene CIS-FACTORIAL HepG2 Assay for human Transforming Growth Factor (TGF) (AID 2282967). As to conditions: HepG2 Attagene CIS TGFb reporter, mRNA transcription; actives raise or lower the signal. The method in brief:
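Cells were dosed for 24 hours, after which total RNA was reverse-transcribed and reporter sequences amplified, labeled and sized by capillary electrophoresis. Activity was fitted in both directions against DMSO.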

Assay [12] in a line: ATG_VDRE_CIS: Attagene CIS-FACTORIAL HepG2 Assay for human Vitamin D Receptor Element (VDRE) (AID 2282968). As to conditions: HepG2 VDRE cis-reporter transcription, actives raise or lower the signal. An outline of the steps: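 Transient MRTU transfection of HepG2, 24 h compound exposure. Readout: reporter transcripts via RT-PCR and capillary electrophoresis, fluorescence. Bidirectional fit vs DMSO.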

Assay [13] addresses X-box-binding protein 1 (Homo sapiens) (UniProt P17861). Nature of the assay: ATG_Xbp1_CIS: Attagene CIS-FACTORIAL HepG2 Assay for human X-box Binding Protein 1 (XBP1) (AID 2282972). Conditions: HepG2 XBP1 cis-element reporter, Attagene multiplex; actives raise or lower the signal. The method in brief: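 Read-out: fluorescent reporter mRNA fragments resolved by capillary electrophoresis after RT-PCR. Human HepG2 liver cells carried transfected cis-promoter reporter units and were exposed to chemicals for 24 hours. Gain or loss of signal fitted relative to DMSO baseline.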

Assay [14] can be described thus: ATG_SREBP_CIS: Attagene CIS-FACTORIAL HepG2 Assay for human Sterol Regulatory Element Binding (SREBP) (AID 2282962). As to conditions: HepG2 Attagene cis-factorial SREBP reporter, mRNA; actives raise or lower the signal. An outline of the steps:
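Readout: fluorescent reporter-transcript peaks resolved by capillary electrophoresis after RT-PCR. Cells were human HepG2 carrying transfected cis-promoter reporter constructs, dosed for 24 h. Gain or loss of signal was fitted against DMSO controls.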

Assay [15] deals with Steroid hormone receptor ERR1 (Homo sapiens) (UniProt P11474). Nature of the assay: ATG_ERRa_TRANS: Attagene TRANS-FACTORIAL HepG2 Assay for human Estrogen-Related Receptor alpha (ERRa) (AID 2282971; active = hit-call score of the fitted dose curve at least 0.9, where 1 is the maximum). As to conditions: HepG2 Attagene TRANS reporter, ERRa transactivation. An outline of the steps:
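Reporter transcript induction was quantified by RT-PCR and capillary electrophoresis of FAM-labelled, HpaI-cut products after 24 h treatment of HepG2 cells carrying transiently transfected GAL4-UAS reporter units and an exogenous ERRa-Gal4 fusion; activity scored as increase over DMSO.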

Assay [16] is described as follows: ATG_M_19_TRANS: Attagene TRANS-FACTORIAL HepG2 Assay for M19 Transcription Factor (Internal Marker) (AID 2282974; active = hit-call score of the fitted dose curve at least 0.9, where 1 is the maximum). As to conditions: HepG2 Attagene TRANS-FACTORIAL M19 internal marker reporter. An outline of the steps: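 Measured here: internal-marker reporter transcript from HepG2 cells transfected with MRTUs, harvested at 24 h. cDNA PCR products were 6-FAM labelled by primer extension, cut with HpaI for 2 h at 37 C, and resolved by CE.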

For assay [17], the target named is Nuclear receptor subfamily 1 group I member 3 (Homo sapiens) (UniProt Q14994). The assay is described as follows: ATG_CAR_TRANS: Attagene TRANS-FACTORIAL HepG2 Assay for human Constitutive Androstane Receptor (CAR) (AID 2282969; active = hit-call score of the fitted dose curve at least 0.9, where 1 is the maximum;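 also: activators raise reporter mRNA above DMSO so AC50 marks induction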). As to conditions: HepG2 Attagene TRANS-FACTORIAL CAR reporter. The method in brief:
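Transiently transfected HepG2, multiplex TRANS reporters (CAR-Gal4 chimera driving GAL4-UAS reporter). 24 h dosing. Readout: reporter transcript by RT-PCR + capillary electrophoresis, fluorescence intensity; positive direction vs DMSO.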

Assay [18] deals with Estrogen receptor (Homo sapiens) (UniProt P03372). The assay is described as follows: ATG_ERa_TRANS: Attagene TRANS-FACTORIAL HepG2 Assay for human Estrogen Receptor alpha (ERa) (AID 2282970; active = hit-call score of the fitted dose curve at least 0.9, where 1 is the maximum). Conditions: HepG2 Attagene TRANS ERa GAL4 reporter, mRNA. The method in brief: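 Liver-derived HepG2 cells expressing chimeric nuclear receptor-Gal4 proteins from transient transfection were exposed for 24 hours. Gain of reporter mRNA signal versus DMSO, read by capillary electrophoresis of FAM-labelled PCR products, was recorded.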
Estrogen receptor (Homo sapiens), sequence (P03372 whole entry, looked up, the tested form may be a part): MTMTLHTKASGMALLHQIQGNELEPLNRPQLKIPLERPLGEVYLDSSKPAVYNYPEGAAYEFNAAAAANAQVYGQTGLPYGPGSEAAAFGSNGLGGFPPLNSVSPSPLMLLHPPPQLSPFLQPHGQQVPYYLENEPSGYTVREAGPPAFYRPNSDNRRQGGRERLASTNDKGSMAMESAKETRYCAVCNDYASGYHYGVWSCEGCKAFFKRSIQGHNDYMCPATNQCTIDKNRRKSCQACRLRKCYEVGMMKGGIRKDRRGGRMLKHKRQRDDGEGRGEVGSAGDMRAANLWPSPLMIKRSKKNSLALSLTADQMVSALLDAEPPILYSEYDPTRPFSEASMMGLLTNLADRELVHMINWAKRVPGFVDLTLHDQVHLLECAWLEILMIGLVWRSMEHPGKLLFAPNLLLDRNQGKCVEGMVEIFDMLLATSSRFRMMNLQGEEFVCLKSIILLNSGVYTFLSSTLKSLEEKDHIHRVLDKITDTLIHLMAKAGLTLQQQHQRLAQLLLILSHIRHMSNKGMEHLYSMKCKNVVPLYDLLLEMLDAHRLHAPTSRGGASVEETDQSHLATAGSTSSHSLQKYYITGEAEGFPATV

Nuclear receptor subfamily 1 group I member 3 (Homo sapiens), sequence (Q14994 whole entry, looked up, the tested form may be a part): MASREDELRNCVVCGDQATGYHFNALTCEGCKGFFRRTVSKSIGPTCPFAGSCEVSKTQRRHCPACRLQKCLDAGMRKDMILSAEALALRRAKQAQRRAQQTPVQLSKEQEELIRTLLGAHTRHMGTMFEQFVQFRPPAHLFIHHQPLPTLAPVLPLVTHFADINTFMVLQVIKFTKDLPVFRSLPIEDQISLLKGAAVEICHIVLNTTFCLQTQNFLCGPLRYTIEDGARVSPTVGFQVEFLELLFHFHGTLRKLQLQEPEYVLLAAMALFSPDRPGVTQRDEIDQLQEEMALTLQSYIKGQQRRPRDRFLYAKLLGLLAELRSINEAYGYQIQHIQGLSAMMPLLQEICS
Paired box protein Pax-6 (Homo sapiens), sequence (P26367 whole entry, looked up): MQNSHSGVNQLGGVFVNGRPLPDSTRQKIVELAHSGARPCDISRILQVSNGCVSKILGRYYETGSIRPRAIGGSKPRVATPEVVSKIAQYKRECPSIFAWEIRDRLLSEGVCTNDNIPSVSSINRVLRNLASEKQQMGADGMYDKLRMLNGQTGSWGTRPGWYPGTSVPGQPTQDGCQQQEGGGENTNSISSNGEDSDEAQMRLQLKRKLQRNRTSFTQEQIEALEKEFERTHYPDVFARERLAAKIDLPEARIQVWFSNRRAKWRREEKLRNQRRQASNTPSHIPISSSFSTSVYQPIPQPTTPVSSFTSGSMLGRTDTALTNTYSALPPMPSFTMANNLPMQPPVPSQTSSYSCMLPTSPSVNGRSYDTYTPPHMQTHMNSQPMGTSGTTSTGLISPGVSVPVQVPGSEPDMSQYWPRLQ
Steroid hormone receptor ERR1 (Homo sapiens), sequence (P11474 whole entry, looked up, the tested form may be a part): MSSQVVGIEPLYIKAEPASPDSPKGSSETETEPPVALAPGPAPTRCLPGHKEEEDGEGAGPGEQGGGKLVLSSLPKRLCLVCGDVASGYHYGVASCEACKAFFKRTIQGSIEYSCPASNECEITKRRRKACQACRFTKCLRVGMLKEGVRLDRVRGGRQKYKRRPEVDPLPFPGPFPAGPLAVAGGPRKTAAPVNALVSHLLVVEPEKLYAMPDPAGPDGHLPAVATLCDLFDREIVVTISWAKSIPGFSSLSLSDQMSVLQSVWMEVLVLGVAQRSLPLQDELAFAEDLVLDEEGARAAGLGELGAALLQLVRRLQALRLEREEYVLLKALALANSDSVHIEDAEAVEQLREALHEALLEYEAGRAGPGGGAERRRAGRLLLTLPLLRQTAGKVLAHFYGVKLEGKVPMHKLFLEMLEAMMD
Transcription factor Sp1 (Homo sapiens), sequence (P08047 whole entry, looked up): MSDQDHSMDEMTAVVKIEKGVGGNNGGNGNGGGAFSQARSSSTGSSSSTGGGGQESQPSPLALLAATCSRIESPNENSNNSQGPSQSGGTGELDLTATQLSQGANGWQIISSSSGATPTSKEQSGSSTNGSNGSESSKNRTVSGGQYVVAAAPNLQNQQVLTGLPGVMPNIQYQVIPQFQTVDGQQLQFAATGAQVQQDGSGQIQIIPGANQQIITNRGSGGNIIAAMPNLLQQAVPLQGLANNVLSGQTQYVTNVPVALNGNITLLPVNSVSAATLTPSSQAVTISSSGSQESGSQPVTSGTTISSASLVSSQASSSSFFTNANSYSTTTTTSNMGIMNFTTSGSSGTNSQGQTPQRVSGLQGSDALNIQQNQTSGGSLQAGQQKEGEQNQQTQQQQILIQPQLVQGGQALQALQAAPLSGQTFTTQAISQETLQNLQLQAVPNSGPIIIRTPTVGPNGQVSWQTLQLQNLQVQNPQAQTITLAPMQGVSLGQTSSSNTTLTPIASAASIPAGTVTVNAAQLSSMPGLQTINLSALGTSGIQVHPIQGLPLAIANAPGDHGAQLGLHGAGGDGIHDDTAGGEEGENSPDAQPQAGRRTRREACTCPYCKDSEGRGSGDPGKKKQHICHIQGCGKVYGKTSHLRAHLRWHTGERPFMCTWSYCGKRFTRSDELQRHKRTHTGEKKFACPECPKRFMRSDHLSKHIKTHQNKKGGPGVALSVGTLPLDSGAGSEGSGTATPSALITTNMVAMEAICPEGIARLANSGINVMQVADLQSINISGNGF
Signal transducer and activator of transcription 3 (Homo sapiens), sequence (P40763 whole entry, looked up, the tested form may be a part): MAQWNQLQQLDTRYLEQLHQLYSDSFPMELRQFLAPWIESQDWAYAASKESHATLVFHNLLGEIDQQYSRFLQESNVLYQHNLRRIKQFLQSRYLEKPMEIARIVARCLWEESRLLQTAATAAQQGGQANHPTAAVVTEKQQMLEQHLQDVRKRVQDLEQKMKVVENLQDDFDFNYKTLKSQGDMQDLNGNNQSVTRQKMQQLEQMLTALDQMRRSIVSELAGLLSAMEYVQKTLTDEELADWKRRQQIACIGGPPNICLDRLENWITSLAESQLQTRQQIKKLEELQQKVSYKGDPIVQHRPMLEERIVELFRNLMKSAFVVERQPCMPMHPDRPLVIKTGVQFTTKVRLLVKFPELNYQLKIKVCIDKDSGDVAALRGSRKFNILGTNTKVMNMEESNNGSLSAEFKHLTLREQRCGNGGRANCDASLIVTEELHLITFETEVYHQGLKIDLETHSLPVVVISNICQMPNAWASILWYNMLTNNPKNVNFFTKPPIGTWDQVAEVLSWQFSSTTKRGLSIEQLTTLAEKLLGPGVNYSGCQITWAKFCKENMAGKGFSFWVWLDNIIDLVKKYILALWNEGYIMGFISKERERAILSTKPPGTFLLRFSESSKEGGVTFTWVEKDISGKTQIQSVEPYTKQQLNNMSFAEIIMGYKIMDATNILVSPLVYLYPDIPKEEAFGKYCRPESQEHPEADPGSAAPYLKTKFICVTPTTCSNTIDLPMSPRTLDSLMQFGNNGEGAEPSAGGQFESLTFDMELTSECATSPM
X-box-binding protein 1 (Homo sapiens), sequence (P17861 whole entry, looked up, the tested form may be a part): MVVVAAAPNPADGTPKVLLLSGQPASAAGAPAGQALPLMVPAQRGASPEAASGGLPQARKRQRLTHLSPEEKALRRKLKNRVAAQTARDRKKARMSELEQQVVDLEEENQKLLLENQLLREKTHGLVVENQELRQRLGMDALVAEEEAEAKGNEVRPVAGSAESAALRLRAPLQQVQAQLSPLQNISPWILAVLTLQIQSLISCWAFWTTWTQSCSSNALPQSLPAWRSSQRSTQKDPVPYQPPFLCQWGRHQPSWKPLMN

In general, AC50 refers to the concentration giving half of the maximal activity seen. On to `COC(=O)NC(=S)Nc1ccccc1NC(=S)NC(=O)OC`, for which the call in [1], in assay [4], in assay [5], in assay [6], in [7] and in assay [8] was inactive. Further, the outcome in [9], in assay [10], in [11] and in assay [13] was inactive. Moreover, the concentration at half-maximal activity (AC50) was 7.61 µM (active) in assay [2], 34 µM (active) in assay [3] and 50 µM (active) in assay [12].

As to `COc1cc(Cl)c(OC)cc1Cl`, the outcome in assay [1], in assay [5], in assay [6], in assay [14], in assay [7] and in [8] was inactive. For the same compound, the compound was called inactive in assay [9], in assay [10], in assay [11], in assay [12], in assay [15] and in assay [13]. Besides, the compound was classed as inactive in assay [16]. Also, the AC50 in [2] is 50 µM (active).

Take `CCNP(=S)(OC)O/C(C)=C/C(=O)OC(C)C` (stereo not drawn): the call in assay [1], in [4], in assay [5], in assay [6], in assay [7] and in assay [8] was inactive. The result in assay [9], in assay [10], in [11], in assay [17] and in [13] was inactive. Besides, the AC50 is 2.6 µM (active) in assay [2] and 13.8 µM (active) in assay [12].

On to `CCN(CC)C(=O)C(C)Oc1cccc2ccccc12` (stereo not drawn), for which the outcome in assay [1], in [5], in assay [6], in assay [7], in assay [8] and in [9] was inactive. Moreover, the call in assay [10], in assay [11], in assay [17], in assay [13] and in assay [16] was inactive. In addition, the AC50 in assay [2] is 0.163 µM (active); in [3], 50 µM (active); in assay [4] it was 28 µM (active).

For `COP(=O)(OC)O/C(C)=C/C(=O)N(C)C`, the compound was called inactive in assay [1], in assay [3], in [4], in [5], in [6] and in assay [7]. Moreover, the call in [8], in [9], in assay [10], in [11], in [12] and in assay [18] was inactive. Besides, in assay [13], the compound was called inactive. In addition, in assay [2], the AC50 is 68.5 µM (active).

As for `O=C(O)c1c(Cl)ccc2cc(Cl)cnc12`, the compound was classed as inactive in [1], in assay [2], in assay [3], in [4], in assay [5] and in assay [6]. Also, the compound was called inactive in assay [7], in assay [8], in assay [9], in assay [10], in assay [11] and in assay [12]. The call in assay [17], in assay [13] and in [16] was inactive.

With `CC(C)N1C(=O)c2ccccc2NS1(=O)=O`, the outcome in assay [1], in assay [3], in assay [4], in assay [5], in assay [6] and in assay [7] was inactive. For the same compound, the call in assay [8], in assay [9], in [10], in [11], in assay [18] and in [15] was inactive. Further, the compound was classed as inactive in assay [13]. Further, the AC50 in [2] was 12.1 µM (active); in [12], 14.9 µM (active).

Take `OC(c1ccc(Cl)cc1)(c1ccc(Cl)cc1)C(Cl)(Cl)Cl`: the compound was called inactive in [1], in assay [3], in [5], in [6], in assay [14] and in assay [7]. Besides, the call in assay [8], in [9], in assay [10], in [11], in assay [12] and in assay [18] was inactive. For the same compound, the outcome in assay [15] and in [13] was inactive. Besides, in assay [2], the AC50 is 2.86 µM (active).
